Measured values: PubChem BioAssay (NCI)
About 83,000 compounds went through this panel and 20% of them were active in at least one assay; those are over-represented in the sample as a whole.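 Plates (96-well) were seeded with cells, treated with compound at one concentration, and incubated for 48 hours before percent growth was determined.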 Values without a mark were called inactive. Calls of active or inactive are those of the source. Rule for the calls: active = growth percent below 10; inactive = the rest.

test system: NCI-H322M lung; assay: NCI-60 one-dose screen, 48 h (100 = growth as untreated, 0 = no growth, -100 = all killed); settings: 10 µM unless noted

**Q.** `CCCc1cc2cc(-n3nc(CC)c4c3CC(C)(C)CC4=O)cc(NC3CCC(O)CC3)c2c(=O)[nH]1` (centres undefined) was tested. Which growth did it give?
**A.** The growth was 35.1%.

**Q.** `O=C1[C@@H]2Cc3c([nH]c4ccccc34)[C@H](c3ccc(Br)cc3)N2C(=O)CN1C1CCN(Cc2c(Cl)cccc2Cl)CC1` was tested. Which growth did it give?
**A.** The growth was 95.1%.

**Q.** For `COc1cccc(N2CCN(C3=C(Cl)C(=O)c4ncccc4C3=O)CC2)c1`, which growth is on record?
**A.** Its growth is 95.4%.

**Q.** For `CN1CCN(c2ccc(Nc3nc(NCCNS(=O)(=O)c4ccc5ccccc5c4)c4sccc4n3)cc2)CC1`, which growth is on record?
**A.** Its growth is 83.7%.

test system: HOP-62 NSCLC; assay: as above; settings: 10 µM unless noted

**Q.** How did the growth turn out when `NC(=O)n1c(=O)n(-c2cccc(C(F)(F)F)c2)c(=O)c2cc(-c3ccc(F)cc3F)ccc21` was run?
**A.** The growth was -9.38% (active).

**Q.** How did the growth turn out when `Cn1c(SCC(=O)c2ccco2)nc2ccccc2c1=O` was run?
**A.** Its growth is 99.7%.

**Q.** Which growth does the source give for `C=C(C)[C@@H]1CC[C@]2(C(=O)O)CC[C@]3(C)[C@H](CC[C@@H]4[C@@]5(C)C/C(=C/c6ccccn6)C(=O)C(C)(C)[C@@H]5CC[C@]43C)[C@@H]12` here?
**A.** Its growth is 36.3%.

**Q.** For `CCc1cc2c(cc1Cl)nc1c(=O)[nH]c(=O)nc-1n2CCOCC(C)(C)C`, which growth is on record?
**A.** Its growth is 104%.

**Q.** With `O=C(Nc1ccc(N2CCOCC2)cc1)Nc1ccc2c(ccn2C(=O)c2cccc(F)c2)c1` as the compound, how does the growth read?
**A.** Its growth is 31.1%.

**Q.** With `C#CCOc1cccc(-c2nc(N)nc(Nc3ccccc3SSc3ccccc3Nc3nc(N)nc(-c4cccc(OCC#C)c4)n3)n2)c1` as the compound, how does the growth read?
**A.** Its growth is -63.2% (active).

**Q.** How did the growth turn out when `CN1CCN(Cc2ccc(NC(=O)c3cncc(C#Cc4cnc5ccc(OCCCS(C)(=O)=O)nn45)c3)cc2C(F)(F)F)CC1` was run?
**A.** The growth was -47.7% (active).

**Q.** With `CNC(=O)c1cc(-n2ccc3cc(NC(=O)Nc4ccc(N5CCN(C)CC5)c(C(F)(F)F)c4)ccc32)ccn1` as the compound, how does the growth read?
**A.** Its growth is 75.6%.

**Q.** For `Nc1cc(C(=O)N/N=C\c2ccc(OC(F)F)c(OC3CCCC3)c2)nn1CC(O)c1ccccc1` (centres undefined), which growth is on record?
**A.** The growth was 101%.

**Q.** `CNC(=O)Nc1ccc(Nc2cc(-c3ccc(-n4cccn4)cc3)[nH]n2)c(C)c1` was tested. Which growth did it give?
**A.** Its growth is 106%.

**Q.** How did the growth turn out when `Cc1nc(/N=C(N)/N=C(\N)c2cccc(Br)c2)sc1C` was run?
**A.** The growth was 50%.

**Q.** Which growth does the source give for `Brc1cccc(-c2cc(-c3ccc4c(c3)OC=CO4)[nH]n2)c1` here?
**A.** The growth was 58.1%.

**Q.** `Cc1ccc2c(n1)C(=O)C(Cl)=C(Nc1ccc(C)c(C)c1)C2=O` was tested. Which growth did it give?
**A.** Its growth is 60.2%.

**Q.** How did the growth turn out when `CN1CCN(Cc2ccc(NC(=O)c3cncc(C#Cc4cnc5ccc(N)nn45)c3)cc2C(F)(F)F)CC1` was run?
**A.** Its growth is -1.79% (active).

**Q.** `O=C1[C@@H]2Cc3c([nH]c4ccccc34)[C@@H](c3ccc(Cl)cc3)N2C(=O)CN1C1CCN(Cc2ccccc2)CC1` was tested. Which growth did it give?
**A.** The growth was 61%.

**Q.** With `CN1CCN(c2ccc(C(=O)/C=C/c3cc(F)cc(C(F)(F)F)c3)cc2)CC1` as the compound, how does the growth read?
**A.** The growth was 93.1%.

**Q.** How did the growth turn out when `CC1(C)CC[C@]2(C(=O)NCCCCCCN(CCCN)CCCN)CC[C@]3(C)C(=CC[C@@H]4[C@@]5(C)CC[C@H](O)C(C)(C)[C@@H]5CC[C@]43C)[C@@H]2C1` was run?
**A.** The growth was 111%.

**Q.** With `N#Cc1c(-c2cccs2)cc(-c2cnccn2)nc1SCC(=O)N/N=C/c1ccccc1` as the compound, how does the growth read?
**A.** Its growth is 31.1%.

**Q.** `Cc1ccc(S(=O)(=O)NCCCNc2nccc(-c3[nH]c(-c4ccccc4)nc3-c3ccc(F)c(O)c3)n2)cc1` was tested. Which growth did it give?
**A.** The growth was 112%.

**Q.** How did the growth turn out when `COc1ccc2c(c1)c(-c1nc(N)nnc1-c1c[nH]c3ccccc13)cn2C` was run?
**A.** Its growth is 44.8%.

**Q.** With `N#Cc1c(-c2cccs2)cc(-c2cnccn2)nc1SCC(=O)N/N=C/c1ccncc1` as the compound, how does the growth read?
**A.** Its growth is 106%.

**Q.** Which growth does the source give for `Cc1ccc2c(n1)C(=O)C(Cl)=C(Nc1cccc(C(F)(F)F)c1)C2=O` here?
**A.** Its growth is 141%.

**Q.** For `C#CCN(C)CCCOc1ccc(NCc2ccc(/C=C/C(=O)NO)cc2)cc1Cl`, which growth is on record?
**A.** Its growth is 3.99% (active).

**Q.** With `CC1=C(SCC(=O)OCCCCCC(C)C)C(=O)c2ccccc2C1=O` as the compound, how does the growth read?
**A.** The growth was 106%.

**Q.** With `Cc1ccc2c(n1)C(=O)C(Cl)=C(Nc1ccc(C#N)cc1)C2=O` as the compound, how does the growth read?
**A.** The growth was 115%.

**Q.** With `Clc1ccc2[nH]cc(-c3cncn3CCc3ccc4c(c3)OCO4)c2c1` as the compound, how does the growth read?
**A.** Its growth is 85.5%.

**Q.** How did the growth turn out when `Cc1[nH]c(C(=O)Nc2ccc(C(=O)NCC3CCNCC3)cc2OC(C)C)c(Cl)c1Cl` was run?
**A.** Its growth is 86.4%.

**Q.** For `Nc1ncc(-c2ccc3ncnc(NCc4ccccc4)c3c2)cn1`, which growth is on record?
**A.** The growth was 35.7%.

**Q.** `O=C(NNc1nc2cc(F)cc(F)c2n2cccc12)c1cccnn1` was tested. Which growth did it give?
**A.** Its growth is 28.2%.

**Q.** For `CCCc1[nH]c(-c2cc(N)ccc2Cl)c2c1C(=O)CCCC2`, which growth is on record?
**A.** The growth was 94.5%.
